Data on one molecule can be found in PubChem BioAssay AID2284155 (EPA ToxCast).

SMILES strings stand for the structures. Active and inactive are the calls of the source. Rule for the calls: active = hit-call score of the fitted dose curve at least 0.9, where 1 is the maximum; inactive = score below 0.9.

The term AC50 denotes the concentration giving half of the maximal activity seen.

human Muscarinic Acetylcholine Receptor M4 Antagonism, conducted at France lab site, CHRM4 (gene 1132), sequence (P08173 whole entry, looked up): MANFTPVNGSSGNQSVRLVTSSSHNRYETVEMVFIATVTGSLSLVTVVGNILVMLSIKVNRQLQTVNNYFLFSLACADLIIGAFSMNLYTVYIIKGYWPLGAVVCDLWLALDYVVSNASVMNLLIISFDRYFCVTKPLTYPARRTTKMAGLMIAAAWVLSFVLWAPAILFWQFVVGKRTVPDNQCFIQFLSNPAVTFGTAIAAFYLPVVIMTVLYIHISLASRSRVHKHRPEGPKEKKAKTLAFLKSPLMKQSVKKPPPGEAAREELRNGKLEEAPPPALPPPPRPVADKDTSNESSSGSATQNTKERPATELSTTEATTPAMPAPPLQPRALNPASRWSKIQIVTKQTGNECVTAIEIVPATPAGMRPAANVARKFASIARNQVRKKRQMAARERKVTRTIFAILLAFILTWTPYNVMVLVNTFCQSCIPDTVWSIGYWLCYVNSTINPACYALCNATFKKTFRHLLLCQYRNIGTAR

For the test, the target named is human Muscarinic Acetylcholine Receptor M4 Antagonism, conducted at France lab site, CHRM4 (gene 1132) (UniProt P08173). Nature of the test: ERF_FR_GPCR_hCHRM4: Eurofins (ERF) G Protein-Coupled Receptor (GPCR) Radioligand Binding LeadHunter Assay for human Muscarinic Acetylcholine Receptor M4 Antagonism, conducted at France lab site. On the procedure:
ERF_FR_GPCR_hCHRM4 is a biochemical, single-readout assay that uses extracted gene-proteins in a cell-free assay. Measurements were taken 1 hour after chemical dosing in a 96-well plate. See M4 Human Acetylcholine (Muscarinic) GPCR Binding (Antagonist Radioligand) Assay, Cerep.ERF_FR_GPCR_hCHRM4 is an assay component calculated from the ERF_FR_GPCR_hCHRM4 assay. It is designed to measure radioligand binding using a type of binding reporter as detected by scintillation counting with radiometry technology.Data from the assay component ERF_FR_GPCR_hCHRM4 was analyzed at the assay endpoint, ERF_FR_GPCR_hCHRM4, in the positive analysis fitting direction relative to DMSO as the negative control and baseline of activity. Using a type of binding reporter, loss-of-signal activity can be used to understand changes in binding as they relate to gene CHRM4. To generalize the intended target to other relatable targets, this assay endpoint is annotated to the gpcr intended target family, where the subfamily is acetylcholine (Muscarinic).
Human cells are incubated for 60 minutes at room temprature with [3H]4-DAMP ligand (0.2 nM) and 4-Damp methiodide as control inhibitor.Test Sample Requirements: Minimum for 1) Screen: 60 ul of 10 mM stock -OR- 1 mg (pre-weighed) for 10 uM final testing. 2) Dose Response: 90 ul of 10 mM stock -OR- 1 mg (pre-weighed) for a top concentration at 10 uM.
With `O=C(/C=C/c1ccc(O)cc1)CC(=O)/C=C/c1ccc(O)cc1`, the AC50 was 9.09 µM (active).
